From PubChem
HT1080-NT tox: kills 2HG-producing HT-1080-NT fibrosarcoma cells; 1.6% of 360,000 active; Potency, µM (doses to about 46.1 µM), without a hit: top-dose activity, negative = less viability, usual class: cytotoxic; HT-1080-NT fibrosarcoma viability, CellTiter-Glo ATP luminescence, 48 h;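 also: NT is the 2HG producing partner of a matched IDH1 knockdown line; potency is read from the fitted curve at half-maximal effect; 0% = DMSO-treated cells and -100% = media-only wells without cells; nearly all actives have a fitted effect of over 55% in size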
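Toxicity toward the 2HG-producing NT line was scored as %Activity, normalised to DMSO and no-cell wells, from CellTiter-Glo luminescence after 48 hours' treatment.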
HT1080 IDH1KD tx: toxicity to HT-1080 IDH1 knockdown cells (counter line) | HT-1080 IDH1 knockdown viability, ATP luminescence, 48 h | Potency, µM (top dose mostly 46.1 µM), without a hit: top-dose activity, negative = toxicity, usual class: cytotoxic | 2% of 360,000 active | AID 686971;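 also: potency is read from the fitted curve at half-maximal effect; 0% = DMSO wells and -100% = cell-free medium wells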
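Viability of IDH1-knockdown HT-1080 fibrosarcoma cells was assessed by CellTiter-Glo after 48 h at 37 °C with titrated compound; concentration-effect curves were classified by fit quality and response size.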
TDP1 cell CPT: growth inhibition of DT40 Tdp1-/-;hTDP1 cells with camptothecin (screen for TDP1 inhibitors). chicken DT40 Tdp1-/-;hTDP1 cells + 20 nM CPT, ATP luminescence, 48 h. Potency, µM (titrated, usually from 46.2 µM), for the others: at the highest dose activity change, negative = growth inhibition, most hits filed as inhibitors. 12% of 420,000 active; also: potency is read from the fitted curve at half-maximal effect; nearly all actives have a fitted effect of over 55% in size
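Chicken DT40 Tdp1-/- cells stably complemented with human TDP1 were seeded at 400 cells/well in medium containing 20 nM camptothecin, exposed to pin-transferred compounds, and grown at 37 °C for at least 48 hr. Viability was read as ATP luminescence.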
TDP1 cell noCPT: qHTS for Inhibitors of human tyrosyl-DNA phosphodiesterase 1 (TDP1): qHTS in cells in absence of CPT; DT40 Tdp1-/- hTDP1 cells, no CPT, ATP luminescence, 48 h; Potency, µM (series often up to 46.2 µM), inactives show at the highest dose activity change, negative = growth inhibition, most hits filed as inhibitors; 15% of 420,000 active; AID 686978, 2013; also: potency is read from the fitted curve at half-maximal effect; nearly all actives have a fitted effect of over 55% in size
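Seeded 400 DT40-hTDP1 cells/well (vehicle DMSO, no 20 nM CPT); pinned compounds; ≥48 hr at 37 °C; CellTiter-Glo luminescence as viability measure.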
IL1B secr inh: inflammasome signaling inhibition, IL-1 beta readout | AID 743279 | 4.7% of 360,000 active | THP-1 LPS/ATP IL-1B secretion, AlphaLISA, 16 h; active compounds read low | activity change, % at 57.5 µM; in the data active = activity change below about -50%; inconclusive = mostly about -30% to -49%
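Secreted IL-1B measured by AlphaLISA bead assay after 16 h compound exposure of THP-1 cells; compounds (final up to 57.5 uM) added 1 h before LPS (250 ng/mL) and ATP (1.25 mM) stimulation; lower signal means less secretion.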
ELG1 repair inh: inhibitors of ELG1-dependent DNA repair in HEK293T cells. HEK293T ELG1-luciferase reporter, luminescence, 16 h; DNA damage induced by 5-fluorouridine. Potency, µM (highest dose often 46.1 µM), for the others: top-dose activity change, negative = inhibition, usual class: inhibitors. 2.3% of 330,000 active. AID 504467; also: potency is read from the fitted curve at half-maximal effect; nearly all actives have a fitted effect of over 55% in size
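Quantitative HTS, concentration-response format. 2,000 cells/well co-treated with 5-fluorouridine and compound, 16 hr in 5% CO2 at 37 °C; ONE-Glo luminescence read after 30 min.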
Starred values were filed as active, the others as inactive; ? = inconclusive; · = not tested or not shown; [ ] = remark or other dose. Rows were chosen to be rich in hits. Some 19% of all compounds tested hit in one or more screens of this group. Unless noted, calls follow the shape of the dose curve; as a rule, active = well fitted curve in the direction sought with a large enough effect; inconclusive = small, poorly fitted or top-dose-only effect, or another doubt; inactive = no such curve, though single readings can be large; an effect the other way counts as inactive or inconclusive. Unless noted, % is scaled to controls: 0 for no effect and ±100 for the full control effect.

SMILES | HT1080-NT tox | HT1080 IDH1KD tx | TDP1 cell CPT | TDP1 cell noCPT | IL1B secr inh | ELG1 repair inh
OC[C@@H]1[C@@H](c2ccccc2)C(c2cccc(Cl)c2)=NN1c1ccccc1 | 12µM* | ? | 21µM* | 21µM* | ? | ?
Cc1ccc(NC(=O)COc2cccc3ccc(C)nc23)c(Br)c1 | -4% | -8% | ? | 23µM* | 0 | -10%
O=C(N/N=C1\CC(c2ccccc2)Oc2ccccc21)c1ccccn1 (stereo unspecified) | 12% | 6% | -3% | -9% | 0 | 15%
CC(C)c1ccc(NC(=S)N2CCN(Cc3ccccc3)CC2)cc1 | -1% | -2% | ? | 26µM* | 0 | 0%
CCc1ccc(N2CSC3=C(C#N)C(c4cccs4)CC(=O)N3C2)cc1 (stereo unspecified) | 2% | 6% | ? | 16µM* | -2 | ?
CCCCn1nnnc1SCC(=O)c1cc(Cl)ccc1OC | 8% | 11% | -16% | -15% | -57* | -3%
CCC1=NN2C(=N)/C(=C\c3ccc(OCc4cc(=O)n5nc(CC)sc5n4)c(OC)c3)C(=O)N=C2S1 | -3% | -4% | -18% | 18% | 14 | -7%
CN(Cc1ccon1)C(=O)C1CCC(=O)N(CCc2ccc(Cl)cc2)C1 (stereo unspecified) | -2% | 7% | 3% | 8% | 8 | -10%
CCNc1nc(NCC)n2c(SCC(=O)Nc3ccc(NC(C)=O)cc3)nnc2n1 | 0% | 12% | -14% | 5% | 19 | 3%
CCCCn1c(SCC(N)=O)nc2c(sc3ccccc32)c1=O | 22µM* | -9% | ? | ? | -21 | ?
COc1ccc(OC)c(NC(=O)N(C)CCc2c(C)nn(C)c2C)c1 | · | · | -2% | ? | · | ·
Cc1c(OC(C)C(=O)NCC2CCC(C(=O)O)CC2)ccc2c(-c3ccccc3)cc(=O)oc12 (stereo unspecified) | -1% | -9% | 4% | -12% | -10 | -10%
CC1CCN(c2nc3ccccc3nc2C(C#N)C(=O)OC2CCCCC2)CC1 (stereo unspecified) | 8% | 1% | 16µM* | ? | -4 | 21%
CC1(S(=O)(=O)O)CC(=O)c2ccccc2C1=O (stereo unspecified) | 18µM* | 21µM* | 7.3µM* | 5.2µM* | ? | -7%
Cc1cccc2cc(C(c3nnnn3Cc3ccc4c(c3)OCO4)N3CCCC3)c(=O)[nH]c12 (stereo unspecified) | 0% | -2% | -24% | -23% | 16 | -22%
COc1cc(F)ccc1-c1cc(C(=O)NCc2ccc(C(F)(F)F)cc2)[nH]n1 | -19% | -27% | ? | ? | -26 | ·
COc1cc(C(=O)Nc2ccccc2OCc2cc(=O)n3cc(C)sc3n2)cc(OC)c1OC | · | · | ? | -17% | · | ·
O=C(NCc1ccc(Cl)c(Cl)c1)c1cc(C2CCCCN2C(=O)c2cccs2)on1 (stereo unspecified) | -23% | -4% | 15µM* | 21µM* | -19 | ·
O=C(NCCS(=O)(=O)N1CCN(c2cccc(Cl)c2)CC1)c1ccc2c(c1)OCO2 | 4% | -24% | ? | ? | 14 | -19%
Cc1cc(OCC(=O)N2CCC(O)CC2)c2c(C)cc(=O)oc2c1 | 0% | 2% | 10% | 12% | -7 | -13%
CC(=O)N1CCC2(CCN(Cc3cc(C(F)(F)F)cc(C(F)(F)F)c3)CC2)CC1 | · | · | -28% | ? | · | ·
O=C(N/N=C/c1cccc(Oc2ccccc2)c1)c1ccncc1 | -1% | 3% | -5% | -3% | 57 | 2%
Cc1cccc(NC(=S)NNC(=O)c2ccccc2Br)c1 | 1% | -1% | ? | ? | 9 | ?
O=C(CNc1cccc([N+](=O)[O-])c1)NC(=O)NC1CCCCC1 | -10% | -5% | 15µM* | ? | -52* | -7%
CCc1ccc(-n2nc3ccc(NC(=O)COc4ccc(OC)cc4)cc3n2)cc1 | · | · | -15% | -3% | · | ·
SMILES | HT1080-NT tox | HT1080 IDH1KD tx | TDP1 cell CPT | TDP1 cell noCPT | IL1B secr inh | ELG1 repair inh
O=C1CCN(Cc2ccc(Br)cc2)CCN1[C@H](CO)Cc1ccccc1 | 6% | 0% | 20µM* | ? | -2 | -17%
Cc1cc(-c2cc(F)cc3c2OC(CNC(=O)CCn2cncn2)C3)ccc1F (stereo unspecified) | · | · | 14%[9.04 µM] | -2% | · | ·
C=CCC[C@@H](Cc1ccc(F)cc1)C(=O)OCCNC(=O)[C@@H](CC=C)CC(=O)N[C@@H](CO)Cc1ccccc1 | -2% | -1% | ? | -26% | -19 | -5%
CCn1c(=O)c(C(=O)NNC(=O)c2ccccc2Cl)c(O)c2ccccc21 | ? | -22% | ? | ? | 99 | 11%
COc1ccc(NC(=O)[C@@H]2CCCN2C(=O)[C@@H]2Cc3ccccc3CN2C(=O)OC(C)(C)C)cc1 | -19% | ? | -22% | 23µM* | -2 | 11%
CCOc1ccccc1N1CCN(c2nc(N)c(C#N)c(CC#N)c2C#N)CC1 | -6% | -5% | ? | 21µM* | 2 | -28%
Cc1cc(C(F)F)n2nc(C(=O)Nc3ccc(F)c(Cl)c3)nc2n1 | · | · | -20% | ? | · | ·
CCOC(=O)c1sc2nc(C)nc(N3CCN(c4ncccn4)CC3)c2c1C | 7% | -1% | ? | 15µM* | -3 | ?
CCOC(=O)N1CCN(C(=O)c2ccc3nc(SCc4ccc(F)cc4)n(C)c3c2)CC1 | -8% | -7% | 23µM* | 21µM* | ? | 13µM*
Cc1ccc(Cl)cc1NC(=O)c1cc2c(=O)n3cccc(C)c3nc2n1C | · | · | 0.58µM* | 0.52µM* | · | ·
CCN=C1S/C(=C\c2ccc(OCC)c(OC)c2)C(=O)N1CC | -3% | -17% | ? | 21µM* | -51* | ?
CCOC(=O)CC1(CC)Oc2ccccc2N1S(=O)(=O)c1ccc(C)cc1 (stereo unspecified) | ? | ? | 23µM* | ? | 1 | ·
COc1cc(OC)c(NC(=O)c2nnn(Cc3ccc(C)cc3)c2N)cc1Cl | · | · | 18µM* | 12µM* | · | ·
CCn1cc(C(=O)OCC(=O)c2cc(C)n(-c3ccc(OC(F)F)cc3)c2C)c(=O)c2ccc(C)nc21 | -8% | 12% | ? | 13µM* | -11 | ?
O=C(CSc1nnc(-c2c[nH]c3ccccc23)o1)N1c2ccccc2CCc2ccccc21 | ? | 2%[9.24 µM] | 16µM* | 16µM* | -68* | ?
CCOC(=O)c1cc2occc2n1CC(=O)Nc1ccc(OC)cc1OC | -4% | -6% | 23µM* | ? | 7 | -20%
COc1ccc(C(=O)c2ccc(C)cc2)c(OC)c1OC | ? | 18µM* | 23µM* | 18µM* | 18 | ·
NC(=O)c1ccc(Cn2c(C(=O)c3cc(Cl)c(N)c(Cl)c3)c3ccccc3[n+]2[O-])cc1 | 16µM* | 12µM* | ? | ? | 29 | 0%
